The campaign covered roughly 5,500 compounds. About 2,000 (36%) were called active. Another 18% or so got no clear call; they are omitted. Rule as the data show it: active = normalized growth mostly below about 0.91 (no sharp cut-off); inconclusive = no clear call, values can overlap the other calls; inactive = mostly above about 0.92. This is one part of the list.
Experiment: chemical genetic growth profiling, strain panel (AID 1159580);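 also: tested at 20 µM; growth read once vehicle control cultures reached saturation at 30 °C; 1 = growth at the plate median or of vehicle wells; lower values mean less growth of the strain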
Conditions: growth OD
[1] = S. cerevisiae deletion strains, locus YDL101C, strain DUN1, stronger effect = lower value
[2] = S. cerevisiae deletion strains, locus YHR030C, strain SLT2, stronger effect = lower value

Measured: normalized growth

COc1ccccc1NC(=S)NCCC(=O)O
inactive: S. cerevisiae deletion strains, locus YAL013W, strain DEP1, stronger effect = lower value 1.01 | S. cerevisiae deletion strains, locus YBR229C, strain ROT2, stronger effect = lower value 1 | S. cerevisiae deletion strains, locus YCL061C, strain MRC1, stronger effect = lower value 1 | [1] 0.985 | S. cerevisiae deletion strains, locus YDR150W, strain NUM1, stronger effect = lower value 0.955 | S. cerevisiae deletion strains, locus YEL061C, strain CIN8, stronger effect = lower value 0.991 | S. cerevisiae deletion strains, locus YGR078C, strain PAC10, stronger effect = lower value 0.995 | [2] 1.03 | S. cerevisiae deletion strains, locus YHR087W, strain rtc3, stronger effect = lower value 0.986 | S. cerevisiae deletion strains, locus YJL187C, strain SWE1, stronger effect = lower value 1.01 | S. cerevisiae deletion strains, locus YJR075W, strain HOC1, stronger effect = lower value 1.03 | S. cerevisiae deletion strains, locus YLR039C, strain RIC1, stronger effect = lower value 1.03 | S. cerevisiae deletion strains, locus YLR058C, strain SHM2 (second series), stronger effect = lower value 1.01 | S. cerevisiae deletion strains, locus YLR085C, strain ARP6, stronger effect = lower value 1.03 | S. cerevisiae deletion strains, locus YLR262C, strain YPT6, stronger effect = lower value 1.02 | S. cerevisiae deletion strains, locus YML094W, strain GIM5, stronger effect = lower value 0.963 | S. cerevisiae deletion strains, locus YMR219W, strain ESC1, stronger effect = lower value 1.01 | S. cerevisiae deletion strains, locus YMR263W, strain SAP30, stronger effect = lower value 0.989 | S. cerevisiae deletion strains, locus YNL153C, strain GIM3, stronger effect = lower value 0.996 | S. cerevisiae deletion strains, locus YNL298W, strain CLA4 (second series), stronger effect = lower value 1.02 | S. cerevisiae deletion strains, locus YNL322C, strain KRE1, stronger effect = lower value 0.999 | S. cerevisiae deletion strains, locus YNR030W, strain Alg12, stronger effect = lower value 1.01 | S. cerevisiae deletion strains, locus YPL055C, strain LGE1, stronger effect = lower value 0.919 | S. cerevisiae deletion strains, locus YPL241C, strain CIN2, stronger effect = lower value 1.07 | S. cerevisiae deletion strains, locus YPR135W, strain CTF4, stronger effect = lower value 0.984 | S. cerevisiae strains, strain wild type, stronger effect = lower value 1.01

CCOC(=O)NC(=S)Nc1ccc(C(C)(C)C)cc1NC(=S)NC(=O)OCC
inactive: S. cerevisiae deletion strains, locus YAR019C, strain CDC15, stronger effect = lower value 0.986 | S. cerevisiae deletion strains, locus YBL105C, strain PKC1, stronger effect = lower value 0.985 | S. cerevisiae deletion strains, locus YBR135W, strain CKS1, stronger effect = lower value 0.98 | S. cerevisiae deletion strains, locus YBR136W, strain MEC1, stronger effect = lower value 0.979 | S. cerevisiae deletion strains, locus YBR160W, strain CDC28, stronger effect = lower value 0.991 | S. cerevisiae deletion strains, locus YDL017W, strain CDC7, stronger effect = lower value 0.989 | S. cerevisiae deletion strains, locus YDL028C, strain MPS1, stronger effect = lower value 0.979 | [1] 0.982 | S. cerevisiae deletion strains, locus YDL108W, strain KIN28, stronger effect = lower value 0.985 | S. cerevisiae deletion strains, locus YDL132W, strain cdc53, stronger effect = lower value 0.983 | S. cerevisiae deletion strains, locus YDL214C, strain PRR2, stronger effect = lower value 0.94 | S. cerevisiae deletion strains, locus YDR052C, strain DBF4, stronger effect = lower value 0.982 | S. cerevisiae deletion strains, locus YDR054C, strain cdc34, stronger effect = lower value 0.983 | S. cerevisiae deletion strains, locus YDR226W, strain ADK1, stronger effect = lower value 0.988 | S. cerevisiae deletion strains, locus YDR477W, strain SNF1, stronger effect = lower value 0.921 | S. cerevisiae deletion strains, locus YER123W, strain YCK3, stronger effect = lower value 0.879 | S. cerevisiae deletion strains, locus YER133W, strain GLC7, stronger effect = lower value 0.934 | S. cerevisiae deletion strains, locus YFL009W, strain cdc4, stronger effect = lower value 0.974 | S. cerevisiae deletion strains, locus YFL029C, strain CAK1, stronger effect = lower value 0.985 | S. cerevisiae deletion strains, locus YFR003C, strain YPI1, stronger effect = lower value 0.986 | S. cerevisiae deletion strains, locus YFR019W, strain FAB1, stronger effect = lower value 0.922 | S. cerevisiae deletion strains, locus YFR028C, strain CDC14, stronger effect = lower value 0.986 | S. cerevisiae deletion strains, locus YGR040W, strain KSS1, stronger effect = lower value 0.923 | S. cerevisiae deletion strains, locus YGR052W, strain FMP48, stronger effect = lower value 1.04 | S. cerevisiae deletion strains, locus YGR092W, strain DBF2, stronger effect = lower value 0.572 | [2] 1.08 | S. cerevisiae deletion strains, locus YHR079C, strain IRE1, stronger effect = lower value 0.985 | S. cerevisiae deletion strains, locus YHR082C, strain KSP1, stronger effect = lower value 1.05 | S. cerevisiae deletion strains, locus YHR205W, strain SCH9, stronger effect = lower value 0.985 | S. cerevisiae deletion strains, locus YIL147C, strain SLN1, stronger effect = lower value 0.978 | S. cerevisiae deletion strains, locus YJL095W, strain BCK1, stronger effect = lower value 0.995 | S. cerevisiae deletion strains, locus YJL128C, strain PBS2, stronger effect = lower value 0.944 | S. cerevisiae deletion strains, locus YJL157C, strain FAR1, stronger effect = lower value 0.911 | S. cerevisiae deletion strains, locus YJR016C, strain ILV3, stronger effect = lower value 0.981 | S. cerevisiae deletion strains, locus YJR066W, strain TOR1 (second series), stronger effect = lower value 0.778 | S. cerevisiae deletion strains, locus YJR066W, strain TOR1, stronger effect = lower value 1.06 | S. cerevisiae deletion strains, locus YKL048C, strain ELM1, stronger effect = lower value 0.928 | S. cerevisiae deletion strains, locus YKL067W, strain YNK1, stronger effect = lower value 0.932 | S. cerevisiae deletion strains, locus YKL101W, strain HSL1, stronger effect = lower value 0.961 | S. cerevisiae deletion strains, locus YKL193C, strain SDS22, stronger effect = lower value 0.987 | S. cerevisiae deletion strains, locus YKL203C, strain TOR2, stronger effect = lower value 0.989 | S. cerevisiae deletion strains, locus YLR113W, strain HOG1, stronger effect = lower value 1.02 | S. cerevisiae deletion strains, locus YLR133W, strain CKI1, stronger effect = lower value 0.948 | S. cerevisiae deletion strains, locus YLR403W, strain SFP1, stronger effect = lower value 0.91 | S. cerevisiae deletion strains, locus YML070W, strain DAK1, stronger effect = lower value 0.925 | S. cerevisiae deletion strains, locus YMR001C, strain CDC5, stronger effect = lower value 0.985 | S. cerevisiae deletion strains, locus YMR205C, strain PFK2 (second series), stronger effect = lower value 0.924 | S. cerevisiae deletion strains, locus YMR277W, strain FCP1, stronger effect = lower value 0.981 | S. cerevisiae deletion strains, locus YNL006W, strain LST8, stronger effect = lower value 0.98 | S. cerevisiae deletion strains, locus YNL020C, strain ARK1, stronger effect = lower value 0.928 | S. cerevisiae deletion strains, locus YNL161W, strain CBK1, stronger effect = lower value 0.986 | S. cerevisiae deletion strains, locus YNL183C, strain NPR1, stronger effect = lower value 1.06 | S. cerevisiae deletion strains, locus YNL207W, strain RIO2, stronger effect = lower value 0.981 | S. cerevisiae deletion strains, locus YNL222W, strain SSU72, stronger effect = lower value 0.98 | S. cerevisiae deletion strains, locus YNL307C, strain MCK1 (second series), stronger effect = lower value 0.926 | S. cerevisiae deletion strains, locus YOL078W, strain AVO1, stronger effect = lower value 0.979 | S. cerevisiae deletion strains, locus YOL136C, strain PFK27, stronger effect = lower value 0.931 | S. cerevisiae deletion strains, locus YOR061W, strain CKA2, stronger effect = lower value 0.712 | S. cerevisiae deletion strains, locus YOR119C, strain RIO1, stronger effect = lower value 0.959 | S. cerevisiae deletion strains, locus YOR231W, strain MKK1, stronger effect = lower value 0.997 | S. cerevisiae deletion strains, locus YOR329C, strain SCD5, stronger effect = lower value 0.983 | S. cerevisiae deletion strains, locus YPL031C, strain PHO85, stronger effect = lower value 0.93 | S. cerevisiae deletion strains, locus YPL153C, strain RAD53, stronger effect = lower value 0.897 | S. cerevisiae deletion strains, locus YPL204W, strain HRR25, stronger effect = lower value 0.924 | S. cerevisiae deletion strains, locus YPL209C, strain IPL1, stronger effect = lower value 0.989 | S. cerevisiae deletion strains, locus YPL256C, strain CLN2, stronger effect = lower value 1.04 | S. cerevisiae deletion strains, locus YPR025C, strain CCL1, stronger effect = lower value 0.986 | S. cerevisiae deletion strains, locus YPR106W, strain ISR1, stronger effect = lower value 0.986 | S. cerevisiae deletion strains, locus YPR111W, strain DBF20, stronger effect = lower value 0.978 | S. cerevisiae deletion strains, strain NNK1, stronger effect = lower value 0.981 | S. cerevisiae deletion strains, strain TSCII, stronger effect = lower value 0.985

Reference: PubChem BioAssay AID1159580 (chemical genetic matrix, 2015)
